The list is not random: actives were taken first. Their share in the collection is about 21%.
DRD3 agonist = agonists of human D3 dopamine receptor; AID 652048; 0.58% of 410,000 active; D3R DiscoveRx beta-arrestin cells, luminescence, 90 min; P35462; max activation, %; in the data active = max activation above about 30%; note: 0% is about no effect
Target sequence (P35462 whole entry, looked up): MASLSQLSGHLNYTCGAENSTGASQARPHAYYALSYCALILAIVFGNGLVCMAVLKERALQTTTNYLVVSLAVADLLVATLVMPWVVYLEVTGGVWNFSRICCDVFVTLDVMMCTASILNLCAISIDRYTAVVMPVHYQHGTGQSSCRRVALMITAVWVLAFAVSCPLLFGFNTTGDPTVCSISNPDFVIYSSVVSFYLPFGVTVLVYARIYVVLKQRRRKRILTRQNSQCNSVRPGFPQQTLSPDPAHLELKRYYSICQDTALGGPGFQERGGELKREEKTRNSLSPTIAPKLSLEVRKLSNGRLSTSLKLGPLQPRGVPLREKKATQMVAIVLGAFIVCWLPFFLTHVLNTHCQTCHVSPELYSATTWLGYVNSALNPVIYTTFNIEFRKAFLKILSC
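Agonist mode: compounds and dopamine controls were applied to plated cells for 90 min at 37 degrees C after an overnight attachment at 1500 cells/well. Luminescent read-out followed 30 - 60 minutes at room temperature with DiscoveRx detection reagent.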
TDP1 cell CPT = DT40-hTDP1 cell growth loss with CPT | 12% of 420,000 active | chicken DT40 Tdp1-/-;hTDP1 cells + 20 nM CPT, ATP luminescence, 48 h | Potency, µM (series often up to 46.2 µM), for the others: at the top dose activity change, negative = growth inhibition, usual class: inhibitors | AID 686979; note: potency is the fitted concentration of half-maximal effect; % is set by controls: 0 for no effect and ±100 for the full control effect; nearly all actives have a fitted effect of over 55% in size
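Chicken DT40 Tdp1-/- cells stably complemented with human TDP1 were seeded at 400 cells/well in medium containing 20 nM camptothecin, exposed to pin-transferred compounds, and grown at 37 °C for at least 48 hr. Viability was read as ATP luminescence.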
TDP1 cell noCPT = qHTS for Inhibitors of human tyrosyl-DNA phosphodiesterase 1 (TDP1): qHTS in cells in absence of CPT | DT40 Tdp1-/- hTDP1 cells, no CPT, ATP luminescence, 48 h | AID 686978, 2013 | 15% of 420,000 active | Potency, µM (top dose mostly 46.2 µM), for inactives: at the highest dose activity change, negative = growth inhibition, usual class: inhibitors; note: potency is the fitted concentration of half-maximal effect; % is set by controls: 0 for no effect and ±100 for the full control effect; nearly all actives have a fitted effect of over 55% in size
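Stably hTDP1-transfected Tdp1-null chicken DT40 cells were treated with library compounds minus camptothecin and grown for at least 48 hr at 37 °C, after which cellular ATP was quantified by luminescence.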
IL1B secr inh = inflammasome signaling inhibition, IL-1 beta readout; 4.7% of 360,000 active; THP-1 LPS/ATP IL-1B secretion, AlphaLISA, 16 h; hits give low values; activity change, % at 57.5 µM; in the data active = activity change below about -50%; inconclusive = mostly about -30% to -49%; note: % is set by controls: 0 for no effect and ±100 for the full control effect
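Secreted IL-1B measured by AlphaLISA bead assay after 16 h compound exposure of THP-1 cells; compounds (final up to 57.5 uM) added 1 h before LPS (250 ng/mL) and ATP (1.25 mM) stimulation; lower signal means less secretion.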
DRD3 antagonist = antagonists of human D3 dopamine receptor | P35462 | D3R cells, DiscoveRx beta-arrestin luminescence, antagonist mode; hits give low values | max response, negative = inhibition, % | 2.5% of 360,000 active; in the data active = max response below about -50%; inconclusive = no clear call, values can overlap the other calls; note: % is set by controls: 0 for no effect and ±100 for the full control effect
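Cells expressing the human receptor were seeded at 1500 cells/well, incubated overnight at 37 degrees C in 5% CO2, then exposed to library compounds with dopamine controls for 90 minutes at 37 degrees C before luminescent detection.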
ClpP mod = qHTS Assay for Activators of ClpP. AID 651965, 2013. purified B. subtilis ClpP, FRET peptide cleavage, 20 min. Potency, µM (titrated, usually from 57.5 µM), for inactives: at the highest dose activity change, negative = active. 1.9% of 340,000 active; active = well fitted falling curve with a large enough effect; inconclusive = small, poorly fitted or top-dose-only effect; inactive = no such curve, though single readings can be large or run the other way; note: potency is the fitted concentration of half-maximal effect; the source files actives as falling curves though it sought activators and does not explain the sign; nearly all actives have a fitted effect of over 65% in size
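ClpP 10 microg/mL final, pH 8 Tris/KCl buffer with BSA, glycerol, Tween-20; compound pinned in; FRET-FV substrate; RT 20 min; Ex320/Em430; ΔFRET vs ADEP 5.8 microM, DMSO, no enzyme.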
* hit, by the source's call; ? = inconclusive; . = no result shown; [ ] = another dose, or the depositor's remark. Unless noted, calls come from the whole dose curve; as a rule, active = well fitted inhibition curve with a large enough effect; inconclusive = small, poorly fitted or top-dose-only effect; inactive = flat fitted curve, though single readings scatter.

SMILES	DRD3 agonist	TDP1 cell CPT	TDP1 cell noCPT	IL1B secr inh	DRD3 antagonist	ClpP mod
Cc1ccccc1-c1nc(CN2CCC(C(=O)NCc3ccco3)CC2)c(C)o1	-0.7	?	?	-67.1*	-16.1	-1.4%
Cc1ccc(OCC(=O)Nc2ccc3c(c2)nc(CCN2CCN(C)CC2)n3C)cc1	-16.1	?	?	23.0	?	-3.1%
COc1ccc(-n2c(=O)c(-c3cccc(F)c3)nc3cncnc32)cc1	.	-1.2%	1.7%	.	.	.
CCN1CCN(C(=O)CN(CC)S(=O)(=O)c2ccc(F)cc2)CC1	-26.0	5.9%	13.7%	5.9	-10.6	-2.7%
CCn1c2ccccc2c2cc(/C=N/n3cn[nH]c3=S)ccc21	-4.6	?	?	-11.9	-15.8	14.2%
COCc1cc(C)nc(OCC(=O)N/N=C/c2ccccc2O)c1C#N	0.3	?	?	128.1	3.2	.
COCc1cc(=O)oc2cc(NC(=O)c3ccc(C(C)(C)C)cc3)ccc12	-13.0	9.2µM*	14.6µM*	-11.7	-19.7	0.5%
COc1ccc2c(Cl)c(C(=O)NCCc3ccc(S(N)(=O)=O)cc3)sc2c1	8.7	-21.6%	2.4%	10.5	-11.2	14.1µM*
COC(=O)c1[nH]c2ccccc2c1NC(=O)CN1CCN(c2cccc(OC)c2)C(C)C1 (configuration not stated)	-8.8	23.1µM*	18.4µM*	-10.6	-7.2	?
COc1ccc(Nc2nc(C)nc3sc4c(c23)CCC4)cc1O	19.3	14.6µM*	13µM*	50.0	2.7	.
OCCC1CN(Cc2cccc(F)c2F)CCN1CCc1ccccc1 (configuration not stated)	-13.1	?	-0.5%	0.0	-19.4	-0.5%
Cc1cc(O)c(C(=O)Cc2csc(C)n2)c(O)c1	1.2	-7.2%	-20.4%	-15.5	21.0	0.4%
CCOC(=O)c1c(N)c(C#N)cn1-c1ccccc1	-7.8	-29.9%	0.9%	-4.9	-11.0	-9.1%
CC1Cc2nc(SCC(=O)N3CCCc4ccccc43)n(C)c(=O)c2S1 (configuration not stated)	-2.8	?	13µM*	12.5	-10.2	-0.7%
Cc1ccc(-c2noc(CNC(=O)c3ccc4c(c3)OCO4)n2)cc1	-9.1	7.9%	?	-5.7	14.7	0.9%
CCOC(=O)N1CCN(Cc2ccc3c(c2)CN(C(=O)c2sc(C)nc2C)CCO3)CC1	.	-8.4%[9.04 µM]	16.4µM*	.	.	.
O=C(Nc1ccc2ccccc2n1)c1ccccc1Cl	-5.9	?	?	0.0	-9.1	-3.8%
O=C(/C=C/c1ccco1)Nc1ccc2nc3n(c(=O)c2c1)CCCC3	5.2	?	-21.1%	-51.1*	24.0	-3.8%
Cc1nc2sccn2c1CN1CCOc2ccc(CN3CCN(c4ccc(F)cc4)CC3)cc2C1	.	2.91µM*	2.59µM*	.	.	.
CC1C(=O)N(Cc2cn(Cc3ccco3)nn2)CCS(=O)(=O)N1Cc1ccc(-c2ccc(Cl)c(Cl)c2)cc1 (configuration not stated)	3.5	14.6µM*	8.2µM*	-51.4*	3.9	0.1%
O=C(CN1CCC(n2nnc3cc(C(F)(F)F)ccc32)CC1)N1CCc2ccccc21	-14.8	13µM*	10µM*	27.6	-26.1	-0.5%

Screens as filed in PubChem BioAssay.
